TexasRed fluor – counter-screen for TRb-SRC2 inhibitors: fluorescence interference. 280,000 compounds, 0.29% hits. TRb/SRC2 Texas Red total fluorescence interference. Potency, µM (titrated, usually from 106 µM), without a hit: at the highest dose fluorescence change, negative = quenching. AID 1479; active means well fitted curve in either direction with a large enough effect; inconclusive means small, poorly fitted or top-dose-only effect
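Human TRβ ligand-binding domain (0.6 uM) and Texas Red SRC2 peptide (20 nM) in Tris buffer with 1 uM T3 and 5% DMSO were incubated with pinned compound for 5 hr at ambient temperature. Total fluorescence was computed as S + 2P (555/632 nm).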
APEX1 inh – APE1 (human) endonuclease inhibition; P27695; recombinant APE1, TAMRA/BHQ-2 abasic DNA cleavage fluorescence; Potency, µM (highest dose often 65.8 µM), for inactives: at the highest dose activity change, negative = inhibition, usual class: inhibitors; 350,000 compounds, 0.35% hits; AID 2517;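 further: plate controls were vehicle for no effect and reference inhibitor for full effect; nearly all actives have a fitted effect of over 55% in size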
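Endonuclease cleavage of a quenched abasic-site DNA duplex (50 nM) by APE1 (0.75 nM) was tracked by TAMRA dequenching. Compounds were preincubated with enzyme 15 min at room temperature; data normalized to buffer-only and DMSO wells plus NSC13755 control.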
BLM inh – inhibitors of human Bloom syndrome helicase BLM | P54132 | recombinant BLM DNA unwinding, fluorescence dequenching | Potency, µM (doses to about 56.1 µM), without a hit: at the highest dose activity change, negative = inhibition, most hits filed as inhibitors | 350,000 compounds, 0.2% hits;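 further: plate controls were vehicle for no effect and no enzyme for full effect; nearly all actives have a fitted effect of over 35% in size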
TRb SRC2 PPI – inhibitors of human thyroid hormone receptor beta-SRC2 interaction | P10828 | TRbeta-SRC2 peptide binding, fluorescence polarization; receptor liganded with 1 µM T3 | Potency, µM (top dose mostly 106 µM), for the others: at the top dose activity change, negative = inhibition, hits mostly inhibitors | 280,000 compounds, 0.065% hits | AID 1469;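 further: plate controls were bound peptide for no effect and peptide without receptor for full effect; nearly all actives have a fitted effect of over 50% in size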
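TRb LBD 0.6 uM + Texas Red SRC2 peptide 20 nM, 1 uM T3, Tris buffer w/ 5% DMSO; compound pinned, 5 h RT; FP read ex 555/em 632; normalized to unbound and bound controls.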
WRN inhibitor – inhibitors of human WRN helicase; Q14191; WRN helicase unwinding, fluorescent forked duplex, kinetic; Potency, µM (top dose mostly 114 µM), for inactives: at the top dose activity change, negative = inhibition, usual class: inhibitors; 360,000 compounds, 0.46% hits; further: nearly all actives have a fitted effect of over 55% in size
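Enzyme (20 nM final) and test compound sit together 15 min at room temperature before substrate addition. Substrate is a single-forked duplex oligonucleotide (100 nM) labelled with fluorophore and quencher, with 2 mM ATP; helicase unwinding raises red fluorescence, read kinetically.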
RECQ1 inh-1 – RECQ1 (human) helicase inhibition | RECQ1 DNA unwinding, red fluorescence kinetic read | AID 2549 | Potency, µM (highest dose often 57.3 µM), inactives show top-dose activity, negative = inhibition, hits mostly inhibitors | P46063 | 240,000 compounds, 0.54% hits;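 further: plate controls were vehicle for no effect and no enzyme for full effect; nearly all actives have a fitted effect of over 30% in size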
Target sequence (P46063 whole entry, looked up): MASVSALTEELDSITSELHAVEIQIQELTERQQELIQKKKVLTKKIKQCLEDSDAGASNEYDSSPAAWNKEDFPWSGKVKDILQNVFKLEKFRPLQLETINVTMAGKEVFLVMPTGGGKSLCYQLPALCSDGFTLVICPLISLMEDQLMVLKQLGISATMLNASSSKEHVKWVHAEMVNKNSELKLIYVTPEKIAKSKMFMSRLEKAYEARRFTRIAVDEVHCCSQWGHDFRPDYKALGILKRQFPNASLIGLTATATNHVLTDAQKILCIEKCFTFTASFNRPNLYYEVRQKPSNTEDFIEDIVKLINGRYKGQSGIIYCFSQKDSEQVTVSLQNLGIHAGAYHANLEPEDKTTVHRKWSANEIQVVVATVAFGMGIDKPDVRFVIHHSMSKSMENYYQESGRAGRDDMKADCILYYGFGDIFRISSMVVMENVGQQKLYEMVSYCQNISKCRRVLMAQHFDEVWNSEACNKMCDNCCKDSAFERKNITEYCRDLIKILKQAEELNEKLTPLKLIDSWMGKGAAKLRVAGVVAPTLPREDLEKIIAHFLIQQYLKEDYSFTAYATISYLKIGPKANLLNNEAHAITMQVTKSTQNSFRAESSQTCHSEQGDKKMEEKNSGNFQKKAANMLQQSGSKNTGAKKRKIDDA
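RECQ1T1 50 nM; forked duplex (20 bp + 30-nt ss tails) 200 nM, ATP 2 mM final; pH 8.0, 2 mM MgCl2, 2.5 ug/ml poly(dI-dC); 15 min compound preincubation; discontinuous kinetic read over 2 h at RT.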
RECQ1 conf – confirmation of human RECQ1 helicase inhibitors; shares compounds with RECQ1 inh-1; RECQ1 helicase DNA unwinding, fluorescence; Potency, µM (doses to about 229 µM), for inactives: at the top dose activity change, negative = inhibition, most hits filed as inhibitors; 610 compounds, 28% hits; AID 2708; further: nearly all actives have a fitted effect of over 45% in size
ADP FP counter – displaces ADP in a fluorescence polarization counter-screen for RECQ1 hits. shares compounds with RECQ1 inh-1. ADP fluorescence polarization displacement counterscreen. Potency, µM (titrated, usually from 228 µM), for inactives: at the highest dose activity change, negative = inhibition, actives largely listed as inhibitors. 530 compounds, 27% hits. AID 2711; further: nearly all actives have a fitted effect of over 45% in size
RECQ1 inh-2 – blocks human RECQ1 DNA unwinding. shares compounds with RECQ1 inh-1. recombinant RECQ1 DNA unwinding, red fluorescence. Potency, µM (series often up to 119 µM), for inactives: at the highest dose activity, negative = inhibition, hits mostly inhibitors. 1,100 compounds, 15% hits; further: nearly all actives have a fitted effect of over 50% in size
The depositor's hits bear a star; ! = repeats disagree; [ ] = remark or other dose. The list is not random: actives were taken first. Their share in the collection is about 0.91%. Unless noted, the call rests on the fitted dose curve; in most records, active means well fitted curve in the direction sought with a large enough effect; inconclusive means small, poorly fitted or top-dose-only effect, or another doubt; inactive means no such curve, though single readings can be large; an effect the other way counts as inactive or inconclusive. Unless noted, on the % scale 0 is the no-effect control and ±100 the full control effect; potency means the concentration at half of the fitted maximal effect.

How did COC(=O)c1ccc(NC(=O)CN(c2cccc(C(F)(F)F)c2)S(C)(=O)=O)cc1 do in these assays?
TexasRed fluor: 3%; BLM inh: -10%; TRb SRC2 PPI: 0%

Results for C=C1C=C(C(F)F)n2ncc(C(=O)NCc3ccccc3Cl)c2N1 ?
APEX1 inh: 40%

What do the screens show for `CN1/C(=C\C(=S)NC(=O)c2ccccc2Cl)C(C)(C)c2ccccc21`?
TexasRed fluor: 4%; APEX1 inh: -5%; BLM inh: -4%; TRb SRC2 PPI: 2%; WRN inhibitor: -17%; RECQ1 inh-1: 25µM*; RECQ1 inh-2: inconclusive

How did CCC1=NN2C(=N)/C(=C\c3ccc(SCc4ccco4)o3)C(=O)N=C2S1 do in these assays?
TexasRed fluor: inconclusive; APEX1 inh: inconclusive; BLM inh: inconclusive; TRb SRC2 PPI: 28%; WRN inhibitor: 50µM*; RECQ1 inh-1: 22µM*; RECQ1 inh-2: -30%

How did O=C1Nc2ccccc2C1=Nc1cccc([N+](=O)[O-])c1 do in these assays?
APEX1 inh: -11%; BLM inh: -2%; WRN inhibitor: -12%

What do the screens show for `O=C(C1COc2ccccc2O1)N1CCc2ccccc21` (stereo unspecified)?
TexasRed fluor: -6%; APEX1 inh: inconclusive; BLM inh: -22%; TRb SRC2 PPI: -1%; WRN inhibitor: inconclusive; RECQ1 inh-1: inconclusive; RECQ1 inh-2: 13µM*

Results for COc1ccc(CCn2c(N)c(C(=O)NCc3ccco3)c3nc4ccccc4nc32)cc1OC ?
TexasRed fluor: -8%; APEX1 inh: inconclusive; BLM inh: -10%; TRb SRC2 PPI: inconclusive; WRN inhibitor: -32%; RECQ1 inh-1: inconclusive; RECQ1 inh-2: -5%

How did CC1=C(C(=O)N2CCOCC2)C(c2cc(C)cs2)NC(=O)N1 (stereo unspecified) do in these assays?
TexasRed fluor: 28µM*[fluorescent]; APEX1 inh: inconclusive; BLM inh: -1%; TRb SRC2 PPI: 20µM*; WRN inhibitor: -7%; RECQ1 inh-1: inconclusive; RECQ1 inh-2: 79µM*

Results for CCN1C(=O)C(CC(=O)Nc2ccc(F)cc2)N(CCc2ccc(OC)cc2)C1=S (stereo unspecified) ?
TexasRed fluor: -3%; APEX1 inh: -7%; BLM inh: -13%; TRb SRC2 PPI: 4%; WRN inhibitor: -31%; RECQ1 inh-1: 22µM*; RECQ1 inh-2: -17%

Results for COc1ccc(C(C(=O)NC(C)(C)C)N(CCc2ccc(OC)c(OC)c2)C(=O)CCC(=O)Nc2cc(C)on2)cc1 (stereo unspecified) ?
APEX1 inh: 41%[12.4 µM]; BLM inh: -2%; WRN inhibitor: 7%

Results for COc1ccc(NC(=O)COC(=O)C2CC(=O)N(c3ccc(C)cc3)C2)cc1 (stereo unspecified) ?
APEX1 inh: -8%; BLM inh: 0%; WRN inhibitor: 7%

What do the screens show for `O=C(C[C@@H]1C/C=C\C[C@@H](Cc2ccc(F)cc2)C(=O)OC[C@@H](Cc2c[nH]c3ccccc23)NC1=O)NCCO`?
APEX1 inh: -16%; WRN inhibitor: 4%

What do the screens show for `CCN(CC)c1ccc(C=C2C(=O)OC(C)(C(C)(C)C)OC2=O)cc1` (stereo unspecified)?
TexasRed fluor: -2%; APEX1 inh: -2%; BLM inh: -2%; TRb SRC2 PPI: -15%; WRN inhibitor: inconclusive; RECQ1 inh-1: -6%

How did O=C(CSc1c2c(nc3ccccc13)CCCC2)NCc1ccco1 do in these assays?
TexasRed fluor: 5%; APEX1 inh: 8%; BLM inh: -1%; TRb SRC2 PPI: -15%; WRN inhibitor: 1%; RECQ1 inh-1: 14µM*; RECQ1 conf: -7%[114 µM]; ADP FP counter: inconclusive; RECQ1 inh-2: -1%

Results for CN(C(=O)COC(=O)CNC(=O)c1sc2ccccc2c1Cl)C1CCS(=O)(=O)C1 (stereo unspecified) ?
APEX1 inh: -22%; WRN inhibitor: -9%

What do the screens show for `CCc1ccc(/C=C2/SC(=S)N(CCC(=O)Nc3cccnc3)C2=O)cc1`?
APEX1 inh: -3%; BLM inh: -3%; WRN inhibitor: 4%

How did CCOc1cccc(OCCOc2ccccc2[N+](=O)[O-])c1 do in these assays?
TexasRed fluor: 3%; APEX1 inh: -5%; BLM inh: -11%; TRb SRC2 PPI: 1%; WRN inhibitor: -10%; RECQ1 inh-1: inconclusive; RECQ1 inh-2: -10%

How did O=C(/C=C/c1ccco1)NCC1OCCc2ccccc21 (stereo unspecified) do in these assays?
TexasRed fluor: -1%; APEX1 inh: inconclusive; BLM inh: inconclusive; TRb SRC2 PPI: -2%; WRN inhibitor: 56µM*; RECQ1 inh-1: inconclusive; RECQ1 inh-2: 6.3µM*

Results for O=C(Nc1cccc(-n2cnnn2)c1)c1ccc(Cl)cc1Cl ?
APEX1 inh: 54%; BLM inh: -1%; WRN inhibitor: 2%

Results for Cc1ccc(S(=O)(=O)N2CCCc3cc(NS(=O)(=O)c4cc(F)ccc4F)ccc32)cc1 ?
TexasRed fluor: 1%; BLM inh: -5%; TRb SRC2 PPI: 3%

Assay outcomes: PubChem, National Center for Advancing Translational Sciences (NCATS)
